PGC1a acetyl inh = inhibitors of PGC1a acetylation signal, primary screen, cell-based, U2OS, AlphaScreen, inhibitor mode | AlphaScreen anti-acetyl-lysine; with virally co-expressed GCN5 acetyltransferase | inhibition, % at 15.6 µM | actives 0.17% (n = 350,000) | AID 651687, 2012;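 active = every replicate shows inhibition of at least 40%; inconclusive = mean inhibition at least 40% but some replicate below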;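 note: 0% = neutral control wells and 100% = positive control wells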
AF4-AF9 inh = inhibitors of AF4 peptide binding to AF9, primary screen, biochemical, AlphaScreen, biotin-AF4 peptide, FLAG-AF9, single point. inhibition, % at 10 µM. Protein AF-9 (Homo sapiens), P42568. AID 651704, 2012. actives 0.47% (n = 350,000);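 active = every replicate reaching a set inhibition limit, whatever the replicate mean, cut at about 25% in these data; inconclusive = mean inhibition reaches that limit but some replicates miss it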;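 note: 0% = plate neutral control median and 100% = total signal loss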
Target sequence (P42568 whole entry, looked up): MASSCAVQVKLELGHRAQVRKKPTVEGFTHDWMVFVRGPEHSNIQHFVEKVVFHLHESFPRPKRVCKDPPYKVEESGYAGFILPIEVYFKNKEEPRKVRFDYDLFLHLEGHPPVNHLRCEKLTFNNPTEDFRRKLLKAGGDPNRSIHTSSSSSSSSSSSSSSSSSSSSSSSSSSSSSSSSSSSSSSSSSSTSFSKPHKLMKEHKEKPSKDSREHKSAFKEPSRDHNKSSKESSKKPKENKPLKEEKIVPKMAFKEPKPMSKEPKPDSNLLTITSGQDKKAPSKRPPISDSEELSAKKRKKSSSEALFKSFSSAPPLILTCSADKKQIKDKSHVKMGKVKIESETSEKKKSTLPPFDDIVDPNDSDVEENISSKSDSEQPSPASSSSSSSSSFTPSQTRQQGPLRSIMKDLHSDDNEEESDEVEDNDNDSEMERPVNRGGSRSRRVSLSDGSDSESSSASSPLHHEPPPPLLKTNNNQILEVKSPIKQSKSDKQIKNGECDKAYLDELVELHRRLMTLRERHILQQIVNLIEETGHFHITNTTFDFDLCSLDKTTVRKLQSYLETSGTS
NSD2 HMT inh = NSD2 histone methyltransferase inhibitors, primary screen, biochemical, AlphaScreen, single concentration, set 2; NSD2 peptide methylation, 120 min; inhibition, % at 12.5 µM; actives 0.54% (n = 310,000); AID 743445, 2014; in the data active = inhibition above about 50%
HIV Env fusion = inhibitors of HIV-1 Env-driven cell-cell fusion, primary screen, HeLa-JRFL effector, CEM21 target cells, luciferase; actives 1.1% (n = 360,000); inhibition, % at 12.3 µM;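 active = mean replicate inhibition score of at least 50 and every replicate individually at or above 50; inconclusive = only one of the two criteria met; inactive = mean below 50 and not all replicates reaching 50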;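 note: 0% = plate neutral controls and 100% = maraviroc near 300 nM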
GSIS activator = GLuc luminescence reporter in INS-1E cells, primary screen for activators of glucose-dependent secretion of insulin | actives 0.61% (n = 370,000) | INS-1E GLuc reporter insulin secretion, 2-3 h | AID 743287, 2014 | activation, % at 16.6 µM;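 active = lowest replicate activation of at least 40%, so every replicate reaches that level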;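 note: 0% = median of neutral control wells and 100% = median of IBMX positive control wells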
Starred values were filed as active, the others as inactive; u = inconclusive; x = no result shown; + = active, no number; ! = not active in a repeat; [ ] = dose if it differs, or a comment. Shown are actives, neighbours in structure and some others; about 2.1% of the full set was active somewhere.

SMILES | PGC1a acetyl inh | AF4-AF9 inh | NSD2 HMT inh | HIV Env fusion | GSIS activator
Cc1cc(C)cc(OCCCN2CCC(C(O)(c3ccccc3)c3ccccc3)CC2)c1 | x | 7 | x | -9 | 182*
CC(C)(C)c1ccc(OCCCC(=O)NC2=NCCS2)cc1 | -13 | x | 1 | 4 | x
CCOC(=O)CSC1=C(C#N)C(c2ccc(C)o2)CC(=O)N1 (stereo not given) | -12 | 30* | x | -195 | 29
Cc1nnc(SCC(=O)N2CCC(c3noc4ccc(F)cc34)CC2)s1 | 57* | 5 | 1 | x | 7
CC(=O)Nc1ccc(S(=O)(=O)NCc2cn3ccsc3n2)cc1 | 10 | x | x | -55 | -1
COc1cccc(-c2ccc3c(c2)[C@@H]2[C@@H](CCN2C(=O)C2CCC2)[C@H](CO)N3)c1 | 9 | x | x | x | -4
Cc1nn(Cc2ccc(Cl)c(Cl)c2)c(C)c1NC(=O)c1cc(-c2ccc3c(c2)OCO3)on1 | -28 | x | -1 | 73* | -29
Cc1nn(C(=O)c2cccc([N+](=O)[O-])c2)c(C)c1Cl | x | -1 | 0 | -18 | 63*
Fc1cccc(-c2ccc(C3[C@@H]4CN(Cc5ccccc5F)C[C@H]3N4)cc2)c1 (stereo not given in full) | -4 | 9 | x | x | 804*!
CCCCN1CCN(C(=O)C2CCCN(C(=O)c3ccc4c(c3)NC(=O)CS4)C2)CC1 (stereo not given) | x | x | 1 | x | x
COc1ccc(CCC(C)NCC2CCCCC2)cc1 (stereo not given) | -7 | -3 | 2 | 15 | 1
CN(Cc1ccccc1)c1ncnc(N)c1[N+](=O)[O-] | 34 | 0 | 2 | u | 44*
CCC(C)(C)NC(=O)C(c1ccccc1Cl)N(C(=O)CCC(=O)Nc1cc(C)on1)C(C)(C)C (stereo not given) | -22 | -4 | -1 | 8 | -39
COc1ccc(/C=N/Nc2nc(NCc3ccco3)nc(Nc3ccc(OC)cc3)n2)cc1 | 2 | -17 | x | -32 | 22
CC(=O)N(/N=C/c1cccc(C)c1)c1nc(-c2ccc(Br)cc2)cs1 | -5 | x | 1 | -136 | 110*
COc1ccc(S(=O)(=O)Nc2ccc3c(c2)OCO3)cc1OC | -3 | x | 0 | -26 | 43*
COc1ccc(OC)c(NC(=O)CSc2nc3n[nH]c(C)c3c(=N)n2-c2cccc(Cl)c2C)c1 | x | -12 | 4 | 12 | 6
CCNc1ccc(C(=O)OCC(=O)NCc2ccccc2Cl)cc1[N+](=O)[O-] | x | x | -1 | 9 | 59*
COc1ccc(CN2CCN(CC(=O)Nc3ccccc3C(=O)NC3CC3)CC2)cc1F | 1 | 3 | -1 | x | 9
C[C@@H]1CN([C@@H](C)CO)C(=O)Cc2cc(NC(=O)Nc3cccc4ccccc34)ccc2O[C@@H]1CN(C)S(=O)(=O)c1cccs1 | 0 | x | x | 8[16.7 µM] | -2
COc1ccccc1CNC(=O)COc1cccc(-n2cnnn2)c1 | x | -1 | -4 | x | 5
COc1ccc(-c2cccc(C(=O)NCC(=O)O)c2)cc1 | 2 | -11 | 3 | x | -3
COCC#Cc1ccc2c(c1)O[C@H](CN(C)S(=O)(=O)c1cccc(OC)c1)[C@H](C)CN([C@H](C)CO)S2(=O)=O | -5 | -2 | x | 7[16.7 µM] | 6
C/C(=N\NC(=O)c1cc2ccccc2cc1O)c1ccccn1 | x | -5 | x | 59* | -9
O=C(NCCCCNC(=O)C(F)(F)F)C(F)(F)F | -21 | 25* | -3 | -3 | 24
COc1ccc(C(C#N)=Cc2ccc(OC)c(OC)c2)cc1 | 1 | 6 | -3 | -29 | 80*
COC(=O)c1c(NC(=O)c2cccc([N+](=O)[O-])c2)sc(C(N)=O)c1C | x | -2 | -2 | 6 | 9
Cc1ccc2nc(SCC(=O)Nc3ccc(F)cc3)nc(=O)n2c1 | 76* | -21 | 25 | 0 | 9
CN(C)c1ccc(CN2CCC(C(=O)NC(c3ccc(F)cc3)c3ccc4ccccc4n3)CC2)cc1 (stereo not given) | -26 | 42* | 9 | -12 | x

Compound activity deposited in PubChem by Broad Institute.
